Compounds with a hit are over-represented: about 1.7% of the library has one in this group of screens.
HEK293 tox: qHTS of GLP-1 Receptor Inverse Agonists: Cytotox Screen; Potency, µM (series often up to 38.3 µM), usual class: inhibitors; HEK293 cAMP-luciferase reporter cells, luminescence, 24 h; actives 0.13% (n = 410,000); AID 624418, 2012;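 also: loss of luciferase light is scored as toxicity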
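Compound-treated cells are incubated 24 hr at 37 deg C under 5% CO2 after a 12 hour attachment period, then luciferase detection reagent is added and luminescence is measured following 12 min at room temperature; lowered signal indicates toxicity.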
GLP1R ag: qHTS of GLP-1 Receptor Agonists; Glucagon-like peptide 1 receptor (Homo sapiens), P43220; HEK293 GLP-1R CRE-luciferase, luminescence, 4-6 h; cells express a hypersensitive GLP-1R form; Potency, µM (highest dose often 45.6 µM), usual class: activators; actives 0.007% (n = 380,000); AID 624172, 2012
GLP-1R inv ag: qHTS of GLP-1 Receptor Inverse Agonists (Inhibition Mode); Glucagon-like peptide 1 receptor (Homo sapiens), P43220; HEK293 GLP-1R CRE-luciferase, luminescence, 24 h; GLP-1R form is constitutively active; actives 1.6% (n = 410,000); Potency, µM (titrated, usually from 38.3 µM), hits mostly inhibitors; also: nearly all actives have a fitted effect of over 55% in size
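Cells are plated, allowed 12 hours at 37 deg C, then treated with compounds for 24 hr before luciferase detection reagent is added and luminescence is read after 12 min at room temperature. The HEK293 line carries constitutively active GLP-1R with a cAMP-responsive reporter.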
PTHR1 ag: qHTS for PTHR1 Agonists: Primary Screen; Parathyroid hormone/parathyroid hormone-related peptide receptor (Homo sapiens), Q03431; actives 0.075% (n = 410,000); HEK293 GP2 PTHR1 cells, GloSensor cAMP luminescence, 1 h; Potency, µM (highest dose often 115 µM), most hits filed as activators; also: nearly all actives have a fitted effect of over 55% in size
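HEK-293-derived GP2 cells expressing PTHR1 and a GloSensor cAMP reporter, 3,000/well, plated overnight, given luciferin plus IBMX (each 0.5 mM as added) for 1 h at 37 °C, then compound for 1 h at 37 °C. Luminescence was read after 15 min at room temperature.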
Of the large screens only hits and unclear results are named; the others gave an inactive call. Calls follow the shape of the dose curve; as a rule, active = well fitted curve in the direction sought with a large enough effect; inconclusive = small, poorly fitted or top-dose-only effect, or another doubt; inactive = no such curve, though single readings can be large; an effect the other way counts as inactive or inconclusive.

Cc1ccc(C)c(NC(=S)NC(NC(=O)Cc2cccc3ccccc23)C(Cl)(Cl)Cl)c1 (configuration not stated)	HEK293 tox 6.31µM, GLP-1R inv ag inconclusive
CC(Sc1nnc2n1CCCCC2)C(=O)Nc1cccc(S(=O)(=O)N2CCOCC2)c1 (configuration not stated)	none
Clc1ccccc1-c1nnc(SCc2nc(-c3ccccc3)no2)n1-c1ccccc1	GLP-1R inv ag 10µM (no result: GLP1R ag)
COc1ccccc1CNC(=O)c1oc2ccc(S(=O)(=O)N3CCCCC3)cc2c1C	GLP-1R inv ag inconclusive (no result: GLP1R ag)
Cc1cccc(OC2CCN(Cc3nc(CC4CC4)no3)CC2)c1	GLP-1R inv ag 12.6µM
COc1ccc(C(=O)N2CCC(C(=O)Nc3ccccc3Cl)CC2)cc1	none (no result: GLP1R ag)
CCN1C(=O)[C@H]2[C@@H](c3ccc(-c4cccc(Cl)c4)cc3)N[C@@](C)(C(=O)OC)[C@H]2C1=O	GLP-1R inv ag 11µM
Cc1ccc(-c2cc3ccccc3nc2N2CCOCC2)cc1	GLP-1R inv ag inconclusive
O=C(CSc1cccc[n+]1[O-])Nc1ccccc1Oc1ccccc1	HEK293 tox 0.79µM, GLP-1R inv ag inconclusive
C/C(=N\NC(=O)c1nnn(-c2nonc2N)c1-c1cccs1)c1ccc(C)cc1	none
COc1cc(C(C)=O)ccc1OCCCN1CCC(c2noc3cc(F)ccc23)CC1	none (no result: HEK293 tox, GLP-1R inv ag, PTHR1 ag)
CC(C)[C@H](CO)N(Cc1cccc(F)c1)c1nc(Nc2cccc(Cl)c2)c2ncn(C(C)C)c2n1	GLP-1R inv ag 4µM
O=C(NCCc1ccccc1)c1ccc(Cn2c(SCc3ccccc3)nc3cccnc32)cc1	none (no result: GLP1R ag)
CC(c1ccccc1)N1C(=O)c2cccnc2C1=O (configuration not stated)	none
CCSc1nnc(NC(=O)c2ccc3ccccc3n2)s1	HEK293 tox inconclusive, GLP-1R inv ag 5.01µM
CCOC(=O)C1=C(C)N=c2s/c(=C/c3ccco3)c(=O)n2C1c1cccc(OC)c1 (configuration not stated)	GLP-1R inv ag 11µM
CN1CCN(C(CNC(=O)Nc2ccc(Cl)cc2)c2ccc(F)cc2)CC1 (configuration not stated)	GLP-1R inv ag inconclusive
COc1ccc(CCC(=O)N2c3ccccc3N=C(c3ccc(C(F)(F)F)cc3)C2C(=O)NC(C)C)cc1 (configuration not stated)	none (no result: GLP1R ag)
CCSc1cc(N2CC(C)OC(C)C2)nc(-c2ccccc2Cl)n1 (configuration not stated)	GLP-1R inv ag 10µM
CC(C)(C)NC(=O)C(c1ccc(O)cc1)N(C(=O)Cn1nnc(-c2ccc(F)cc2)n1)c1ccccc1F (configuration not stated)	GLP-1R inv ag 8.9µM
Cc1ccccc1NC(=O)CNC(=O)c1ccc(C(F)(F)F)cc1	none
O=C(CSc1nnc2ccc3ccccc3n12)Nc1ccccc1Cl	none (no result: GLP1R ag)
COc1ccc(S(=O)(=O)N2CCCCCC2)cc1C(=O)N(C)Cc1ccc(F)cc1	GLP-1R inv ag inconclusive
CCOc1ccccc1C(=O)N(Cc1cccs1)c1ccc(Cl)cc1	GLP-1R inv ag 13µM (no result: GLP1R ag)
O=S(=O)(c1cccc(F)c1)N1CCc2sccc2C1c1ccc(OC(F)(F)F)cc1 (configuration not stated)	GLP-1R inv ag 7.9µM
C=CCN1C(=CCO)[C@H]2C[C@H]3[C@@H]1CC[C@@]31c3ccccc3N3C=C4[C@@H]5N(/C=C/2[C@H]31)c1ccccc1[C@]51CC[C@H]2[C@H]1C[C@@H]4/C(=C/CO)N2CC=C	none (no result: HEK293 tox, GLP-1R inv ag, PTHR1 ag)
Cc1cc(C)cc(C(O)c2ncc(-c3ccc(Cl)cc3)[nH]2)c1 (configuration not stated)	GLP-1R inv ag 13µM
CCCN(CCC)C(=O)c1oc2ccccc2c1NC(=O)Cc1cccc(OC)c1	GLP-1R inv ag 7.9µM
CCOc1ccc(Nc2nc(N)nc(CCl)n2)cc1	HEK293 tox inconclusive, GLP1R ag inconclusive, GLP-1R inv ag 5.01µM
CCOC(=O)c1c(C)n(-c2ccc(C)cc2)c2ccc(OCC(O)CN3CCN(C)CC3)cc12 (configuration not stated)	HEK293 tox inconclusive, GLP-1R inv ag 5µM
CC(C)N(Cc1nc(-c2ccccc2)no1)C(=O)c1ccc(Cl)cc1	GLP-1R inv ag 11µM
